# Columns and labels:
# Test in all cases: DAPPL (digital affinity profiling via proximity ligation, sequencing); 10 mM Tris-HCl pH 7.5, 50 mM NaCl, 1 mM DTT, 4% glycerol, room temperature, 30 min; GST-TFs on glutathione beads, 16-mer random dsDNA library, 0.1% formaldehyde crosslink after washing; high values mean tight binding
# [1] = biological target: T1, FLI1 (Homo sapiens, UniProt Q01543 1-452); details: protein: recombinant; tags: N-terminal GST; dsDNA, one strand shown
# T1 sequence: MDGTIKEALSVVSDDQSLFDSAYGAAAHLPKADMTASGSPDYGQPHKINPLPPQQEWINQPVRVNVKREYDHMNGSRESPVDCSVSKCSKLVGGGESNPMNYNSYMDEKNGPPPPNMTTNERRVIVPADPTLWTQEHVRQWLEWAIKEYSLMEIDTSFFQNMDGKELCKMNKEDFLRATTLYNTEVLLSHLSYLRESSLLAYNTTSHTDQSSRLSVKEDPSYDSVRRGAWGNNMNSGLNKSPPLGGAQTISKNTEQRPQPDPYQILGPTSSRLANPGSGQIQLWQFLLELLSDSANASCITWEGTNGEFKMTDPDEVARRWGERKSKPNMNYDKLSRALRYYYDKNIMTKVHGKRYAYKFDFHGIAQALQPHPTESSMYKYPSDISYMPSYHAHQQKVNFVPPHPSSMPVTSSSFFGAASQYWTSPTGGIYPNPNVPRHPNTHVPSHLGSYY
# Summary of the method: (§1)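 After expression in yeast as GST fusions, human transcription factors were bound to glutathione beads, DNA-barcoded and mixed with a tag-only sample. The pools were incubated with 200 nmole of a 16-mer random double-stranded DNA library in Tris/NaCl/DTT/glycerol buffer (30 min, room temperature), washed and crosslinked with 0.1% formaldehyde. Proximity ligation with BsaI/T4 ligase ran for 1 h at 37 °C, before PCR amplification and sequencing on an Illumina NextSeq500. Binding signal is a hexamer's read frequency for a factor divided by its frequency for the tag-only sample.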
# [2] = biological target: T2, ELK1 (Homo sapiens, UniProt P19419 1-428); details: protein: recombinant; tags: N-terminal GST; dsDNA, one strand shown
# T2 sequence: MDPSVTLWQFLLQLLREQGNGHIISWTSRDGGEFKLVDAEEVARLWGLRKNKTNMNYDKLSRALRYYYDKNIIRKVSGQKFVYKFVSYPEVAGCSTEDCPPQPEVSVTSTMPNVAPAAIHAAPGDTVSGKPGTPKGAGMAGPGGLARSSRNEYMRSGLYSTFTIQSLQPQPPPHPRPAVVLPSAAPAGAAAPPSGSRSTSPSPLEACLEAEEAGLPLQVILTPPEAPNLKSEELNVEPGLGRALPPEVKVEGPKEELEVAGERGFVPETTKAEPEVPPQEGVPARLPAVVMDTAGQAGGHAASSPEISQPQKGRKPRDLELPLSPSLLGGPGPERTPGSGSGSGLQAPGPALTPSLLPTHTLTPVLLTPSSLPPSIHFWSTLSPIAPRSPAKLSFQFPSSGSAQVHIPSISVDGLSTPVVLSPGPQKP
# Summary of the method: as §1
# [3] = biological target: T3, GABPA (Homo sapiens, UniProt Q06546 1-454); details: protein: recombinant; tags: N-terminal GST; dsDNA, one strand shown
# T3 sequence: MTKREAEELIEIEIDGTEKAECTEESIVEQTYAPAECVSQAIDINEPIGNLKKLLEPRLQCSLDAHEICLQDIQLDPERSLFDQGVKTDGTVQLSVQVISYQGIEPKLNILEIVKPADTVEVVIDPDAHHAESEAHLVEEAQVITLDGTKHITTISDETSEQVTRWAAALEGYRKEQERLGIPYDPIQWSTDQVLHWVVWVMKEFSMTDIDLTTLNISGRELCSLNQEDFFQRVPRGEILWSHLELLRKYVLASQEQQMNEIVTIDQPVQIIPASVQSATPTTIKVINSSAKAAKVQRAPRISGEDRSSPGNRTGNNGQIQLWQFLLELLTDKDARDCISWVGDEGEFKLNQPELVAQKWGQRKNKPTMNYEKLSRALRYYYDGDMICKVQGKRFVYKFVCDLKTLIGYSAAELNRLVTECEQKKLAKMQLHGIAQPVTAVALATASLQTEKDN
# Summary of the method: as §1
# [4] = biological target: T4, ERG (Homo sapiens, UniProt P11308 1-479); details: protein: recombinant; tags: N-terminal GST; dsDNA, one strand shown
# T4 sequence: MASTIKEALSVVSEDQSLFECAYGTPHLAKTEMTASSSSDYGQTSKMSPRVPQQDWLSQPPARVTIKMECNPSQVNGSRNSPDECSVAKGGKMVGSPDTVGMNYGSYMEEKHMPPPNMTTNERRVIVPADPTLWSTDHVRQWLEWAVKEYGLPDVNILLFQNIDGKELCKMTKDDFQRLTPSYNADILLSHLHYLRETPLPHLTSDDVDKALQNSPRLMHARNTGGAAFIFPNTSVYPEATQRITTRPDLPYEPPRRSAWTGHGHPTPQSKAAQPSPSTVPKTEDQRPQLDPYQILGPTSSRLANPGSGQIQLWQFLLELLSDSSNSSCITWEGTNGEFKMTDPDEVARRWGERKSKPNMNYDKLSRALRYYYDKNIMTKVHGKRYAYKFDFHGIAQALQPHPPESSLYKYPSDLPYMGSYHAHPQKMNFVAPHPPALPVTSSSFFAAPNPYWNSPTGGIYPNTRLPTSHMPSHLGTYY
# Summary of the method: as §1
# [5] = biological target: ELF1 (Homo sapiens, UniProt P32519 1-619); details: protein: recombinant; tags: N-terminal GST; dsDNA, one strand shown
# Summary of the method: as §1
# [6] = biological target: T5, EHF (Homo sapiens, UniProt Q9NZC4 1-300); details: protein: recombinant; tags: N-terminal GST; dsDNA, one strand shown
# T5 sequence: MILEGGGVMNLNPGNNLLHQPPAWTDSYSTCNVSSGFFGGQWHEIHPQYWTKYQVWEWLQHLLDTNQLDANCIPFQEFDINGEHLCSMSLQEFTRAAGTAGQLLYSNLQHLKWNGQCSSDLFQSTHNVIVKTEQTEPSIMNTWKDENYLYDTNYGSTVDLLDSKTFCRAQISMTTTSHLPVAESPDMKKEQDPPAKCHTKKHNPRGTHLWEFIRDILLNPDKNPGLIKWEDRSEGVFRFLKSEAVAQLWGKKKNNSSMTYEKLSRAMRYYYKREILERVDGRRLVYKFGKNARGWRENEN
# Summary of the method: as §1
# [7] = biological target: SPI1 (Homo sapiens, UniProt P17947 1-270); details: protein: recombinant; tags: N-terminal GST; dsDNA, one strand shown
# Summary of the method: as §1
# [8] = biological target: SPIB (Homo sapiens, UniProt Q01892 1-262); details: protein: recombinant; tags: N-terminal GST; dsDNA, one strand shown
# Summary of the method: as §1
# [9] = biological target: T6, ELK3 (Homo sapiens, UniProt P41970 1-407); details: protein: recombinant; tags: N-terminal GST; dsDNA, one strand shown
# T6 sequence: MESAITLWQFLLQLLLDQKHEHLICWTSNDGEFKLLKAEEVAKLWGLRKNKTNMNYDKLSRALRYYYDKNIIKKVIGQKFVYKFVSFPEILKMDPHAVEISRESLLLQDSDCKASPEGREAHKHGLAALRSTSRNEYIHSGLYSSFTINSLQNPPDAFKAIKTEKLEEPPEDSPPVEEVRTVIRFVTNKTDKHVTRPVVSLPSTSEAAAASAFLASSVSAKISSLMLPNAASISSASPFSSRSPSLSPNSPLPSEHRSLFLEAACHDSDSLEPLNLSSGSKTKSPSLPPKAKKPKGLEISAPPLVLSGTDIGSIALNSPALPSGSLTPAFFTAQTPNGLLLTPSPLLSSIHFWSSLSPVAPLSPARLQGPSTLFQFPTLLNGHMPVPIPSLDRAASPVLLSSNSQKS
# Summary of the method: as §1
# [10] = biological target: T7, FEV (Homo sapiens, UniProt Q99581 1-238); details: protein: recombinant; tags: N-terminal GST; dsDNA, one strand shown
# T7 sequence: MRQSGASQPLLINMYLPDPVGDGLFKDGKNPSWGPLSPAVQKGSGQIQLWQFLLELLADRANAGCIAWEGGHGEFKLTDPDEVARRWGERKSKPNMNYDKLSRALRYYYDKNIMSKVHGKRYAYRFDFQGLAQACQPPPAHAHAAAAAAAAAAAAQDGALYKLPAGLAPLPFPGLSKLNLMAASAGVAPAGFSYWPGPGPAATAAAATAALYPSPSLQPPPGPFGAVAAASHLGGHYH
# Summary of the method: as §1
# [11] = biological target: ETV5 (Homo sapiens, UniProt P41161 1-510); details: protein: recombinant; tags: N-terminal GST; dsDNA, one strand shown
# Summary of the method: as §1
# [12] = biological target: HSF1 (Homo sapiens, UniProt Q00613 1-529); details: protein: recombinant; tags: N-terminal GST; chain copies: 3; dsDNA, one strand shown
# Summary of the method: as §1
# [13] = biological target: T8, SPIC (Homo sapiens, UniProt Q8N5J4 1-248); details: protein: recombinant; tags: N-terminal GST; dsDNA, one strand shown
# T8 sequence: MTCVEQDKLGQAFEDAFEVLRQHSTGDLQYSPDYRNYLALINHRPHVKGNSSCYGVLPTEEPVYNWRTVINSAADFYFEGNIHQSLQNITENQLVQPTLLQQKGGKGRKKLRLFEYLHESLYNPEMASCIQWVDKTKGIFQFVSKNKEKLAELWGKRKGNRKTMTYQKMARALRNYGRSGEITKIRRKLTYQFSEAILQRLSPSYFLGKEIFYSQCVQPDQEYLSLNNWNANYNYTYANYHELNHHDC
# Summary of the method: as §1
# [14] = biological target: ELF4 (Homo sapiens, UniProt Q99607 1-663); details: protein: recombinant; tags: N-terminal GST; dsDNA, one strand shown
# Summary of the method: as §1
# [15] = biological target: T9, ELK4 (Homo sapiens, UniProt P28324-2 1-405); details: protein: recombinant; tags: N-terminal GST; dsDNA, one strand shown
# T9 sequence: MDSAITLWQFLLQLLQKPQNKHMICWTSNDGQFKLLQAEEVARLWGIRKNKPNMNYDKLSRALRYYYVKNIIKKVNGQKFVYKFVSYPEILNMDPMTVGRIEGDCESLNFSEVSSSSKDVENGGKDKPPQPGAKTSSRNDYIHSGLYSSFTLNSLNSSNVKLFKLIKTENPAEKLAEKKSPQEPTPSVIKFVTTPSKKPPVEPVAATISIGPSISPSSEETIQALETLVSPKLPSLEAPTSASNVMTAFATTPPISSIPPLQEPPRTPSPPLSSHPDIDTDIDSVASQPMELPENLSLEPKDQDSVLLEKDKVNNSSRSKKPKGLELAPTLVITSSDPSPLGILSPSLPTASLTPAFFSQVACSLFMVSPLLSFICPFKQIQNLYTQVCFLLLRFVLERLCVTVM
# Summary of the method: as §1
# [16] = biological target: T10, ETV2 (Homo sapiens, UniProt O00321 1-342); details: protein: recombinant; tags: N-terminal GST; dsDNA, one strand shown
# T10 sequence: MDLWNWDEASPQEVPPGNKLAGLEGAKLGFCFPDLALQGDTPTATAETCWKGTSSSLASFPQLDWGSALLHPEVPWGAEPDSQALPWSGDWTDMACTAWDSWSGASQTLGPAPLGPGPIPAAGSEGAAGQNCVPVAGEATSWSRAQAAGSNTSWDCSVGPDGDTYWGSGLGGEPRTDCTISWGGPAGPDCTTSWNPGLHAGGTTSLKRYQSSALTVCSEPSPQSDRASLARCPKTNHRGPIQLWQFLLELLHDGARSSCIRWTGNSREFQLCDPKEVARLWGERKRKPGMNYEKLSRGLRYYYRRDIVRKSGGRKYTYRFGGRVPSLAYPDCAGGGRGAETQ
# Summary of the method: as §1
# [17] = biological target: T11, ELF3 (Homo sapiens, UniProt P78545 1-371); details: protein: recombinant; tags: N-terminal GST; dsDNA, one strand shown
# T11 sequence: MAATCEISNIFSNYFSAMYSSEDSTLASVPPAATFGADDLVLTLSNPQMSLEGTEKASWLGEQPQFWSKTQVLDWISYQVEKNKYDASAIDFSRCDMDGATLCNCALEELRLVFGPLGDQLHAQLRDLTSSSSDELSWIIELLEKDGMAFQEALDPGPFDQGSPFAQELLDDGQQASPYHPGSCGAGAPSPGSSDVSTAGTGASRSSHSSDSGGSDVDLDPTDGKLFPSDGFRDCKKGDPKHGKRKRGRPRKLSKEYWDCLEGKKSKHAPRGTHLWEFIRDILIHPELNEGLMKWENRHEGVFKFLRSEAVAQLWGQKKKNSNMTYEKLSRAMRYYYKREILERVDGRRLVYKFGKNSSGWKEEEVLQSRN
# Summary of the method: as §1
# [18] = biological target: CRX (Homo sapiens, UniProt O43186 1-299); details: protein: recombinant; tags: N-terminal GST; dsDNA, one strand shown
# Summary of the method: as §1
# [19] = biological target: ETV1 (Homo sapiens, UniProt P50549 1-477); details: protein: recombinant; tags: N-terminal GST; dsDNA, one strand shown
# Summary of the method: as §1
# Chain of ELF1 (P32519 whole entry): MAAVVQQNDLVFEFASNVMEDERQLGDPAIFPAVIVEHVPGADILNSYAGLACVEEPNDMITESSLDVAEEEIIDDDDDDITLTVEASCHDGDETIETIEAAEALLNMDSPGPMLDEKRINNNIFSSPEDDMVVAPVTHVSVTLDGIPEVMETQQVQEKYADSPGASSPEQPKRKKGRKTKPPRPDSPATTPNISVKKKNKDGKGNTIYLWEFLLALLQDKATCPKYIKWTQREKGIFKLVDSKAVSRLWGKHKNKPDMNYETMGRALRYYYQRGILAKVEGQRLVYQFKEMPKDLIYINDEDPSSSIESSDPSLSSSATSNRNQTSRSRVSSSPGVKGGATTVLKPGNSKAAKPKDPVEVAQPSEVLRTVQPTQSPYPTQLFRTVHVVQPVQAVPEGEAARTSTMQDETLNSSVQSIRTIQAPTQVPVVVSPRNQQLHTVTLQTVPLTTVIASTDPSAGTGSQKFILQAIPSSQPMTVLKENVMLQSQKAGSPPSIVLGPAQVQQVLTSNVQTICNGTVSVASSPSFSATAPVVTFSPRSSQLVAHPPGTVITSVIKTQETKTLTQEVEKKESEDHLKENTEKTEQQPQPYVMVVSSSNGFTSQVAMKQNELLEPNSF
# Chain of ELF4 (Q99607 whole entry): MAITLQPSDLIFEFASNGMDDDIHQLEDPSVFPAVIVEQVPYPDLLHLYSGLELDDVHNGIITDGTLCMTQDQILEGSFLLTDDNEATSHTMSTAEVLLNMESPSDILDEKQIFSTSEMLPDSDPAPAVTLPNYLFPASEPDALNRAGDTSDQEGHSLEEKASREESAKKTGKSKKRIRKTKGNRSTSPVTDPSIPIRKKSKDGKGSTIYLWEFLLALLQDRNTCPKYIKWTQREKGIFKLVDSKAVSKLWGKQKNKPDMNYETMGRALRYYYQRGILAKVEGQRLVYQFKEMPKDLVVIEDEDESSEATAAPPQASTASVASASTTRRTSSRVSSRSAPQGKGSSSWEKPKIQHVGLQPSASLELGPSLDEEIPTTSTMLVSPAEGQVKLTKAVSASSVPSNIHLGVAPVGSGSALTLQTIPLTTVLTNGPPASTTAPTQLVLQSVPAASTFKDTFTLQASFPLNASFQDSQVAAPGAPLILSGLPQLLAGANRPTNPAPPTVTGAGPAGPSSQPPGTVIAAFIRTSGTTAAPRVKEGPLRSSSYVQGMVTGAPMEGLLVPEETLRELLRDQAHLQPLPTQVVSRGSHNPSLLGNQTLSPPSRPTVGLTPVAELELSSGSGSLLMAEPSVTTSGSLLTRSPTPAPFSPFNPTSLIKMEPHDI
# Chain of HSF1 (Q00613 whole entry): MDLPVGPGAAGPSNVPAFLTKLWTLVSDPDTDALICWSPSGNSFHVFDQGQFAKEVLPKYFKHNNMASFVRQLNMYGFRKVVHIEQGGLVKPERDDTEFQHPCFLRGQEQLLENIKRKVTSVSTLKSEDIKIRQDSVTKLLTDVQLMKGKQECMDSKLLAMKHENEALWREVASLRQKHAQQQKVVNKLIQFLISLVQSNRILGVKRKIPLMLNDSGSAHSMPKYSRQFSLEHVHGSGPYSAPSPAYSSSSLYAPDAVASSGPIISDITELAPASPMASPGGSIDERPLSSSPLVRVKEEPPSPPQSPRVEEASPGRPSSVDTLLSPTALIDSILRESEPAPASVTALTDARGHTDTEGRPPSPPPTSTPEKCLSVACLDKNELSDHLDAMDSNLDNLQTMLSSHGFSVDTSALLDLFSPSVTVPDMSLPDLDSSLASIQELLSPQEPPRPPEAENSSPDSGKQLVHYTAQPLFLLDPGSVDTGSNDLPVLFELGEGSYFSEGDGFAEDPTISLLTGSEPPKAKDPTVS
# Chain of ETV1 (P50549 whole entry): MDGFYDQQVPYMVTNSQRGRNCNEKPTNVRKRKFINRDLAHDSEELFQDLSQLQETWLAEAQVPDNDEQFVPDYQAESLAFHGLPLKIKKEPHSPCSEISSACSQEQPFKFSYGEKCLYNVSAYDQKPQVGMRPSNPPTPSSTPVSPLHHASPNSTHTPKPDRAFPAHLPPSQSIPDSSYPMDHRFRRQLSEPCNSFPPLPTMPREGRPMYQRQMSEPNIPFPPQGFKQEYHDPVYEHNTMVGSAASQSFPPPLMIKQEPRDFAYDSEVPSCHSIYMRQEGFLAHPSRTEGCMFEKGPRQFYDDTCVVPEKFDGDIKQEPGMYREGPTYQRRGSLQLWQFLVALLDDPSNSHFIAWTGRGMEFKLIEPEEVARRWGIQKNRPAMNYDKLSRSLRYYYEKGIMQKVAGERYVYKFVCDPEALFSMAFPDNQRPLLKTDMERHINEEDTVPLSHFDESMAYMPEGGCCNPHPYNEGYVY
# Chain of ETV5 (P41161 whole entry): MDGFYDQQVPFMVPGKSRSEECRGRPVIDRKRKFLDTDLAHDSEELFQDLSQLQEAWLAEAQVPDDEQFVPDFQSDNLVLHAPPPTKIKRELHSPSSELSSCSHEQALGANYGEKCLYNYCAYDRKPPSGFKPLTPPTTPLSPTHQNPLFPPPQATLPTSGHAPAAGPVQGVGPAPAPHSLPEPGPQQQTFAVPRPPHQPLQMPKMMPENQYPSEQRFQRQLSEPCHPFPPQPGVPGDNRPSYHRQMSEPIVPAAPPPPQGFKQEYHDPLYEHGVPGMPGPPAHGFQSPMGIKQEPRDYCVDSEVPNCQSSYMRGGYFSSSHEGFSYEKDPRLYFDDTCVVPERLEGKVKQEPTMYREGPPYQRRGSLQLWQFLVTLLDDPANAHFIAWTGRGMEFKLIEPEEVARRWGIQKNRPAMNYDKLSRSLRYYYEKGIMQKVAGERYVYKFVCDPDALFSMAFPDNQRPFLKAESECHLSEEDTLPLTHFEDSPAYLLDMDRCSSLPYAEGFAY
# Chain of SPIB (Q01892 whole entry): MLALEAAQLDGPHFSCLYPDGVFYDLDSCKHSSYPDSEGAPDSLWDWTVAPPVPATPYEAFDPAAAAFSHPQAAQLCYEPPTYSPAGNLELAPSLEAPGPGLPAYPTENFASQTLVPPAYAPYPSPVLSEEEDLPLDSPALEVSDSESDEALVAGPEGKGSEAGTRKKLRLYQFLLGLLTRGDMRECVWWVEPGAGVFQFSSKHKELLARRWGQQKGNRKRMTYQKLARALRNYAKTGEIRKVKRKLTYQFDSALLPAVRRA
# Chain of CRX (O43186 whole entry): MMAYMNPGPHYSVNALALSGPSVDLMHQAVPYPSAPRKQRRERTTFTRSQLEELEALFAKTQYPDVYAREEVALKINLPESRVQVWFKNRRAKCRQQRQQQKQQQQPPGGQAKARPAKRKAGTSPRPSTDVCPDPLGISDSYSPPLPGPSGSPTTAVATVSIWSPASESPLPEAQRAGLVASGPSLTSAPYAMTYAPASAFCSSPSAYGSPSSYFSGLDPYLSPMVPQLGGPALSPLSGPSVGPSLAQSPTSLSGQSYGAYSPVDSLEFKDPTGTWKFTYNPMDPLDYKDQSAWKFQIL
sequence,measurement,setting,value
TATAAC,binding signal,[1],"1.22 fold enrichment (6-mer frequency, TF over GST control)"
same,binding signal,[2],"1.21 fold enrichment (6-mer frequency, TF over GST control)"
same,binding signal,[3],"1.2 fold enrichment (6-mer frequency, TF over GST control)"
same,binding signal,[4],"1.28 fold enrichment (6-mer frequency, TF over GST control)"
same,binding signal,[5],"1.29 fold enrichment (6-mer frequency, TF over GST control)"
same,binding signal,[6],"1.15 fold enrichment (6-mer frequency, TF over GST control)"
same,binding signal,[7],"1.12 fold enrichment (6-mer frequency, TF over GST control)"
same,binding signal,[8],"1.39 fold enrichment (6-mer frequency, TF over GST control)"
same,binding signal,[9],"1.18 fold enrichment (6-mer frequency, TF over GST control)"
same,binding signal,[10],"1.26 fold enrichment (6-mer frequency, TF over GST control)"
same,binding signal,[11],"1.2 fold enrichment (6-mer frequency, TF over GST control)"
same,binding signal,[12],"1.15 fold enrichment (6-mer frequency, TF over GST control)"
same,binding signal,[13],"1.2 fold enrichment (6-mer frequency, TF over GST control)"
same,binding signal,[14],"1.2 fold enrichment (6-mer frequency, TF over GST control)"
same,binding signal,[15],"1.17 fold enrichment (6-mer frequency, TF over GST control)"
same,binding signal,[16],"1.1 fold enrichment (6-mer frequency, TF over GST control)"
same,binding signal,[17],"1.25 fold enrichment (6-mer frequency, TF over GST control)"
same,binding signal,[18],"1.43 fold enrichment (6-mer frequency, TF over GST control)"
same,binding signal,[19],"1.25 fold enrichment (6-mer frequency, TF over GST control)"
